Results on 37 compounds are retold here after PubChem BioAssay (NCATS).

Results filed as inconclusive are left out. Where a call stands in place of a potency, no number is given. Calls of active or inactive are those of the source. Calls follow the shape of the full dose curve; tested in HEK293 reporter line.
Potency is read from the fitted curve at half-maximal effect.

This assay can be described thus: qHTS for Inhibitors of the Functional Ribonucleoprotein Complex (vRNP) of Lassa (LASV) Arenavirus: LASV Primary Screen - GLuc reporter signal (AID 1347082). Also: nearly all actives have a fitted effect of over 60% in size. Conditions: LASV minigenome vRNP, Gaussia luciferase reporter; series mostly up to 57.5 µM. In general terms: qHTS replaces the single test concentration by a dilution series.
`CN1C(=O)CC(C)(c2ccccc2)C1=O` (configuration not stated): the Potency result is “inactive”. With `CCC1C(=O)OCC1Cc1cncn1C` (configuration not stated) the entry was “inactive”. With `CN(C)CC/C=C1\c2ccccc2COc2ccccc21` the entry was “inactive”. Under `CC1(C)S[C@@H]2[C@H](NC(=O)Cc3ccccc3)C(=O)N2[C@H]1C(=O)O` (tested in a mixture with another compound) stands “inactive”; under `COCCCC/C(=N\OCCN)c1ccc(C(F)(F)F)cc1`, “inactive”; under `Cc1ccc(C(=O)c2cc(O)c(O)c([N+](=O)[O-])c2)cc1`, “inactive”. Regarding `Cc1cc(C)cc(OCC2CNC(=O)O2)c1` (configuration not stated), the Potency result was “inactive”.

As to `Nc1cccc2c1CN(C1CCC(=O)NC1=O)C2=O` (configuration not stated), the Potency result is “inactive”. With `C[C@@H]1CC(=O)NN=C1c1ccc(NN=C(C#N)C#N)cc1` the entry was “inactive”; with `Cc1nc(-c2ccc(OCC(C)C)c(C#N)c2)sc1C(=O)O`, “inactive”. With `O=C(O)COCCN1CCN(C(c2ccccc2)c2ccc(Cl)cc2)CC1` (configuration not stated) the entry was “inactive”. Turning to `CCCSc1ccc2nc(NC(=O)OC)[nH]c2c1`, the Potency result is “inactive”. In the case of `CC(c1cc2ccccc2s1)N(O)C(N)=O` (configuration not stated), the Potency result was “inactive”. Take `CN1CC(=O)N/C1=N/C(=O)Nc1cccc(Cl)c1`: the Potency result was “inactive”. For `CN1CCC[C@@H]1CCO[C@](C)(c1ccccc1)c1ccc(Cl)cc1`, the Potency result is “inactive”.

On to `CCOC(=O)[C@H](CCc1ccccc1)N[C@@H](C)C(=O)N1[C@H](C(=O)O)C[C@@H]2CCC[C@@H]21`, for which the Potency entry is “inactive”.

As for `CO[C@H]1C=CO[C@@]2(C)Oc3c(C)c(O)c4c(O)c(c(/C=N/N5CCN(C)CC5)c(O)c4c3C2=O)NC(=O)/C(C)=C\C=C[C@H](C)[C@H](O)[C@@H](C)[C@@H](O)[C@@H](C)[C@H](OC(C)=O)[C@@H]1C`, the Potency result is “inactive”. With `O=C1N=C(O)CN1/N=C/c1ccc(-c2ccc([N+](=O)[O-])cc2)o1` the entry was “inactive”; with `Cc1cccc(Nc2ccccc2C(=O)O)c1C`, “inactive”; with `CN(C)CCC[C@@]1(c2ccc(F)cc2)OCc2cc(C#N)ccc21`, “inactive”.

`CCCNCC(O)COc1ccccc1C(=O)CCc1ccccc1` (configuration not stated): the Potency result was “inactive”. `O=C1CCc2cc(OCCCCc3nnnn3C3CCCCC3)ccc2N1`: the Potency entry is “inactive”.

In the case of `CC(=O)[C@]1(O)Cc2c(O)c3c(c(O)c2[C@@H](O[C@H]2C[C@H](N)[C@H](O)[C@H](C)O2)C1)C(=O)c1ccccc1C3=O`, the Potency was 3.98 µM (active). Consider `Cc1nc2n(c(=O)c1CCN1CCC(c3noc4cc(F)ccc34)CC1)CCCC2`, for which the Potency entry is “inactive”. Under `CNC(=O)c1cc(Oc2ccc(NC(=O)Nc3ccc(Cl)c(C(F)(F)F)c3)cc2)ccn1` stands 38.5 µM (active). As to `CC1(C)S[C@@H]2[C@H](NC(=O)[C@H](N)c3ccccc3)C(=O)N2[C@H]1C(=O)O`, the Potency result is “inactive”. Under `Nc1ccn([C@@H]2O[C@H](CO)[C@@H](O)C2(F)F)c(=O)n1` stands “inactive”; under `CN(C)C(=O)C(CCN1CCC(O)(c2ccc(Cl)cc2)CC1)(c1ccccc1)c1ccccc1`, “inactive”; under `Cc1c(OCC(F)(F)F)ccnc1CS(=O)c1nc2ccccc2[nH]1` (configuration not stated), “inactive”. With `COc1ccccc1Oc1c(NS(=O)(=O)c2ccc(C(C)(C)C)cc2)nc(-c2ncccn2)nc1OCCO` the entry was “inactive”. Under `Cc1oncc1C(=O)Nc1ccc(C(F)(F)F)cc1` stands “inactive”; under `CCN(CC)CCOC(=O)C1(C2CCCCC2)CCCCC1`, “inactive”; under `CC[C@@H]([C@H](C)O)n1ncn(-c2ccc(N3CCN(c4ccc(OC[C@@H]5CO[C@@](Cn6cncn6)(c6ccc(F)cc6F)C5)cc4)CC3)cc2)c1=O`, “inactive”. For the compound `Nc1ccc(O)c(C(=O)O)c1`, the Potency entry was “inactive”. With `COC(=O)[C@H]1[C@H]2C[C@@H]3c4[nH]c5cc(OC)ccc5c4CCN3C[C@H]2C[C@@H](OC(=O)c2cc(OC)c(OC)c(OC)c2)[C@@H]1OC` the entry was “inactive”; with `CCN(CC)CCCC(C)Nc1ccnc2cc(Cl)ccc12` (configuration not stated), “inactive”.

As to `COC(=O)N[C@H](C(=O)N[C@@H](Cc1ccccc1)[C@@H](O)CN(Cc1ccc(-c2ccccn2)cc1)NC(=O)[C@@H](NC(=O)OC)C(C)(C)C)C(C)(C)C`, the Potency result is “inactive”.
